Test results reported in PubChem BioAssay (Tox21).
Several values for one entry are separate records, joined by “and”; a condition that tells them apart may be missing. Identical values can stand only once. Inconclusive results are not listed. A structure can be active in one record and inactive in another. Activity calls are given as the source filed them. Unless noted, the call rests on the fitted dose curve; in most records, active means well fitted curve in the direction sought with a large enough effect in the repeat runs; inconclusive means weak or mixed curves; inactive means no such curve, though single readings can be large; an effect the other way counts as inactive or inconclusive.

What was measured:
[1] = qHTS assay to identify small molecule antagonists of the estrogen related receptor (ERR) signaling pathway from Tox21 library - cell viability counter screen (AID 1224834); further: nearly all actives have a fitted effect of over 30% in size; further: potency means the concentration at half of the fitted maximal effect
Outline: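 Compounds in DMSO were pinned onto ERR cells that had been incubated for 6 h, and the plates were held at 37 C for 17.5 h. CellTiter-Fluor reagent was then added and fluorescence was measured after 30 min.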

[2] = target: Luciferin 4-monooxygenase (Photinus pyralis) (UniProt P08659); assay: qHTS assay to identify small molecule inhibitors of firefly luciferase (AID 1224835); further: nearly all actives have a fitted effect of over 25% in size; further: potency means the concentration at half of the fitted maximal effect
Sequence of Luciferin 4-monooxygenase (Photinus pyralis) (P08659 whole entry, looked up): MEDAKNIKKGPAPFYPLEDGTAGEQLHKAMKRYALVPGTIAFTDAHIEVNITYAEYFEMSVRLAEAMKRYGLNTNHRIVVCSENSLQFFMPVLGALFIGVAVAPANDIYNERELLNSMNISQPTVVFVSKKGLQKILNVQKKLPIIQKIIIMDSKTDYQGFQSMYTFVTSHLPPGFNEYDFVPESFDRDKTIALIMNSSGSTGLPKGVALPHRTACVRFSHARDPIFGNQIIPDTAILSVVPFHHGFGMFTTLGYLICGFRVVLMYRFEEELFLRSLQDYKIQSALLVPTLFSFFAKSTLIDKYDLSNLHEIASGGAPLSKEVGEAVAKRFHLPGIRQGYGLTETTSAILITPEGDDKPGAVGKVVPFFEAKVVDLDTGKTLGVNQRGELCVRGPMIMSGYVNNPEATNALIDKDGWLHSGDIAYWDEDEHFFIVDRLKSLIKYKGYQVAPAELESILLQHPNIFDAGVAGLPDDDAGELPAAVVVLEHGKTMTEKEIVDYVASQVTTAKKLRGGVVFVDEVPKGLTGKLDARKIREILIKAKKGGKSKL
Outline: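 Quantitative HTS format; KM concentrations of both substrates. Purified P. pyralis FLuc activity quantified from luminescence images.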

[3] = qHTS assay to identify small molecule agonists of the constitutive androstane receptor (CAR) signaling pathway - cell viability counter screen (AID 1224836); further: nearly all actives have a fitted effect of over 45% in size; further: potency means the concentration at half of the fitted maximal effect
Outline: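 Double-stable HepG2 hepatoma cells (hCAR plus CYP2B6-2.2kb) are treated for 23 h at 37 C with test compounds in 15-point concentration series. PK11195 at 0.75 uM final is co-added. Cell viability is quantified by CellTiter-Fluor.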

[4] = qHTS assay to identify small molecule antagonists of the constitutive androstane receptor (CAR) signaling pathway - cell viability counter screen (AID 1224837); further: nearly all actives have a fitted effect of over 45% in size; further: potency means the concentration at half of the fitted maximal effect
Outline: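 Cells are seeded, rested 4 hr at 37 C/5% CO2, dosed with compound (15-point series) and 50 nM CITCO, incubated a further 23 hr, and then CellTiter-Fluor reagent is added before fluorescence is read. The line is HepG2 with stable hCAR and CYP2B6-2.2kb.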

[5] = target: Nuclear receptor subfamily 1 group I member 3 (Homo sapiens) (UniProt Q14994); assay: qHTS assay to identify small molecule antagonists of the constitutive androstane receptor (CAR) signaling pathway (AID 1224838);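 further: HepG2 cells stably expressing hCAR with CYP2B6 luciferase reporter stimulated by CITCO; nearly all actives have a fitted effect of over 40% in size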; further: potency means the concentration at half of the fitted maximal effect
Sequence of Nuclear receptor subfamily 1 group I member 3 (Homo sapiens) (Q14994 whole entry, looked up): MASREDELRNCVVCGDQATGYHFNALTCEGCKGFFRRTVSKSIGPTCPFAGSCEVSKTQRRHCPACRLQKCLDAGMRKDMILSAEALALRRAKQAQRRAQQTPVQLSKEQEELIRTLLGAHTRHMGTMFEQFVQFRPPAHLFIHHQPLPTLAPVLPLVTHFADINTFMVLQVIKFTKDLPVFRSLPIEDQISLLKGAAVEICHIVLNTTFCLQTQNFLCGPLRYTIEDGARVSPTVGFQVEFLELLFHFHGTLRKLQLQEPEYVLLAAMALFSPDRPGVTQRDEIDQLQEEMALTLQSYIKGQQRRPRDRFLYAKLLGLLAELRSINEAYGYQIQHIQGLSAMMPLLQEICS
Outline: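 Luminescence from a CYP2B6-2.2kb promoter reporter in hCAR-expressing HepG2 cells reflects CAR signaling. Cells received compounds at 15 concentrations and 50 nM CITCO (final), then incubated 24 h at 37 C/5% CO2.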

[6] = target: Nuclear receptor subfamily 1 group I member 3 (Homo sapiens) (UniProt Q14994); assay: qHTS assay to identify small molecule agonists of the constitutive androstane receptor (CAR) signaling pathway (AID 1224839); further: nearly all actives have a fitted effect of over 15% in size; further: potency means the concentration at half of the fitted maximal effect
Outline: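 Readout: firefly luciferase luminescence via ONE-Glo. System: HepG2 double-stable for hCAR and CYP2B6-2.2kb. Conditions: 15-point compound titration, PK11195 at 0.75 uM final, 24 h incubation.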

[7] = qHTS assay to identify small molecule antagonists of the estrogen related receptor signaling pathway with the pleiotropic PPARgamma coactivator (PGC) from Tox21 10K library - cell viability counter screen (AID 1224840; active means well fitted cell-killing curve with a large enough effect in the repeat runs, not every such curve was filed as active; further: nearly all actives have a fitted effect of over 40% in size; further: potency means the concentration at half of the fitted maximal effect)
Outline: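 Cell viability is measured by CellTiter-Fluor fluorescence in PGC/ERR cells that receive compounds after a 6-hour attachment period and are then incubated 17.5 hours at 37 C.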

[8] = qHTS assay to identify small molecule antagonists of the estrogen related receptor signaling pathway with the pleiotropic PPARgamma coactivator (PGC) from Tox21 10K library (AID 1224841; call rule not given here; further: actives are mostly falling curves and most rising ones were filed inactive; nearly all actives have a fitted effect of over 50% in size; further: potency means the concentration at half of the fitted maximal effect)
Outline: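 Cells stably carrying the PGC/ERR reporter, seeded at 2,000 per well, received pin-transferred compounds 6 h post-plating. Exposure lasted 18 h at 37 C. Signal: One-Glo luminescence.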

[9] = qHTS assay to identify small molecule agonists of the estrogen related receptor signaling pathway with the pleiotropic PPARgamma coactivator (PGC) from Tox21 10K library (AID 1224842); further: nearly all actives have a fitted effect of over 15% in size
Outline: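 PGC/ERR reporter cells (NTP line) were seeded 2,000 per well, rested 6 h at 37 C/5% CO2, then pin-dosed with compounds in DMSO for 18 h at 37 C; luciferase read by One-Glo luminescence after 30 min at room temperature.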

[10] = target: Thyrotropin receptor (Homo sapiens) (UniProt P16473); assay: qHTS assay to identify small molecule agonists of the thyroid stimulating hormone receptor (TSHR) signaling pathway (AID 1224843; calls by dose curve; further: nearly all actives have a fitted effect of over 45% in size)
Sequence of Thyrotropin receptor (Homo sapiens) (P16473 whole entry, looked up): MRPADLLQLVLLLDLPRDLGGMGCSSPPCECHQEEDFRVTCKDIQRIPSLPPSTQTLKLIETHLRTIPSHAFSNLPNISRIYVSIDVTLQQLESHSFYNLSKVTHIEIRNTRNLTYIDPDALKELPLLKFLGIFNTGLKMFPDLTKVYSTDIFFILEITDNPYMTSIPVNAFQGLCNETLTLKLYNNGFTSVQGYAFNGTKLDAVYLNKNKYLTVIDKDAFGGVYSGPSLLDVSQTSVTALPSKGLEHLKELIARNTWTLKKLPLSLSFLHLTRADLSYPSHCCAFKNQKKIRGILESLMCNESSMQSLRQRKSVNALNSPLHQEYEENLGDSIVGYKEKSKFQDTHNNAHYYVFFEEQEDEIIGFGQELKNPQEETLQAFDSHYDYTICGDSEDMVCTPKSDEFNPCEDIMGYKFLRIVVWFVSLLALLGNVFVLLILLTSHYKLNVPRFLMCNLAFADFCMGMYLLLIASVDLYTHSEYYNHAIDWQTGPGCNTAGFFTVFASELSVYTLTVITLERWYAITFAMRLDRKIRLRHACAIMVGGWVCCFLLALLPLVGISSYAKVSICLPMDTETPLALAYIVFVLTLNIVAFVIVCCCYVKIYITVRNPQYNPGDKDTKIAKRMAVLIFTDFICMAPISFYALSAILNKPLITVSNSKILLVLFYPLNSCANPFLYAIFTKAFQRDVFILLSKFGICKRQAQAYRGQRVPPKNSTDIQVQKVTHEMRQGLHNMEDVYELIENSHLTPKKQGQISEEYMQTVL
Outline: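 Using 15 concentrations per compound in triplicate, cAMP production was monitored in TSHR-HEK293 cells after 30 min compound incubation at RT; HTRF reagents followed, with fluorescence intensity recorded after 1 h.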

Measured: Potency

ClC(Cl)(Cl)Br
not listed: [8] | [9] | [10]
inactive: all other assays above

CCC/C=N/O
not listed: [8] | [9] | [10]
inactive: all other assays above

COc1ccc(O)c(C(C)(C)C)c1
inactive: [1] | [2] | [3] | [4] | [5]

ClCc1ccccn1
inactive: [1] | [2] | [3] | [4] | [5] | [6]

CCCCCCCCCC(CC)c1ccc(S(=O)(=O)O)cc1 (stereo not given)
inactive: [2] | [3] | [4]
61.8 µM (active) and inactive: [1]

Oc1ccc(Cl)cc1Cl
not listed: [10]
inactive: all other assays above

CC1(C)Cc2cccc(O)c2O1
inactive: [1] | [2] | [3] | [4] | [5]

C[N+](C)(C)C
inactive: [1] | [2] | [3] | [4] | [5] | [6]

COP(=S)(OC)Oc1ccc(S(=O)(=O)N(C)C)cc1
inactive: all assays above

Cc1ccc(N=CN(C)C=Nc2ccc(C)cc2C)c(C)c1
not listed: [8] | [9]
inactive: all other assays above

CCCCCCCCCc1ccc(O)cc1
inactive: [2] | [3] | [4] | [5]
active: [1] 61.8 µM

NN=C(N)N
inactive: [1] | [2] | [3] | [4]

CCCCSP(=O)(SCCCC)SCCCC
active: [6] 23.8 µM and 8.63 µM
not listed: [8] | [9] | [10]
inactive: all other assays above

O=C1CCCO1
not listed: [10]
inactive: all other assays above

CCC(=O)Nc1ccc(Cl)c(Cl)c1
inactive: [1] | [2] | [3] | [4] | [5] | [6]

CC(C)(C#N)N=NC(C)(C)C#N
inactive: [1] | [2] | [3] | [4] | [5]

CC(C)Nc1nc(Cl)nc(NC(C)C)n1
not listed: [10]
inactive: all other assays above

CC[n+]1c(-c2ccccc2)c2cc(N)ccc2c2ccc(N)cc21
active: [1] 24.2 µM and 6.68 µM | [3] 48.3 µM | [4] 30.5 µM | [5] 21.6 µM and 13.3 µM
inactive: [2]

O=P(OCCCl)(OCCCl)OCCCl
4.81 µM (active) and inactive: [8]
not listed: [7] | [10]
inactive: all other assays above

O=C(O)c1nn(Cc2ccc(Cl)cc2Cl)c2ccccc12
68.1 µM (active) and inactive: [8]
not listed: [10]
inactive: all other assays above

C[C@]12CC[C@H]3[C@@H](CCC4=CC(=O)CC[C@@H]43)[C@@H]1CC[C@@H]2O
inactive: [1] | [2] | [3] | [4] | [5] | [6]

ClC(Cl)=C(Cl)C(Cl)=C(Cl)Cl
inactive: [1] | [2] | [3] | [4]

ClCC(Cl)CCl
inactive: all assays above

CC1(C)C(C(=O)OC(C#N)c2cccc(Oc3ccccc3)c2)C1(C)C (stereo not given)
active: [6] 12.3 µM and 24.3 µM | [8] 27.5 µM
not listed: [10]
inactive: all other assays above

C=CC(=O)OCC(CC)(COC(=O)C=C)COC(=O)C=C
active: [1] 15.8 µM and 17.2 µM | [3] 35.3 µM and 30.6 µM | [4] 28 µM and 19.3 µM | [5] 28 µM and 21.7 µM | [7] 8.87 µM and 12.2 µM | [8] 17.7 µM and 21.7 µM
inactive: [2] | [6] | [9]

C=CC(Cl)CCl (stereo not given)
not listed: [8] | [9] | [10]
inactive: all other assays above

CC(C)=CC1C(C(=O)OCc2cccc(Oc3ccccc3)c2)C1(C)C (stereo not given)
active: [6] 4.86 µM and 6.68 µM
not listed: [10]
inactive: all other assays above

Clc1ccccc1-c1nnc(-c2ccccc2Cl)nn1
active: [2] 1.4 µM and 708 nM
inactive: [1] | [3] | [4] | [5]

CNC(=O)Oc1cccc2c1OC(C)(C)C2
not listed: [7] | [10]
inactive: all other assays above

COP(=O)(NC(C)=O)SC (stereo not given)
inactive: [1] | [2] | [3] | [4] | [5]

N#Cc1c(Cl)c(Cl)c(Cl)c(C#N)c1Cl
active: [1] 7.55 µM and 21.7 µM | [3] 26.8 µM and 24.3 µM | [4] 15.1 µM and 9.69 µM | [5] 5.34 µM and 4.33 µM
inactive: [2] | [6]

N#CC(c1ccccc1)c1ccccc1
inactive: all assays above

O=NN1CCOCC1
inactive: [1] | [2] | [3] | [4]

CC(C)CON=O
not listed: [8] | [9] | [10]
inactive: all other assays above

Cn1c(-c2ccccc2)cc(-c2ccccc2)[n+]1C
active: [8] 8.62 µM and 27.3 µM
inactive: all other assays above

CCOC(=O)c1ccccc1N
not listed: [8] | [9] | [10]
inactive: all other assays above

C[C@]12CCC(=O)C=C1CC[C@@H]1[C@@H]2CC[C@@]2(C)[C@H]1CC[C@]2(C)O
not listed: [8] | [9] | [10]
inactive: all other assays above

Clc1cccc(Cl)c1
not listed: [6] | [10]
inactive: all other assays above

COc1ccc(C=O)cc1OC
not listed: [7] | [10]
inactive: all other assays above

C=C(C)C#N
not listed: [6] | [8] | [9]
inactive: all other assays above

CS(=O)(=O)NC(=O)c1cc(Oc2ccc(C(F)(F)F)cc2Cl)ccc1[N+](=O)[O-]
inactive: [1] | [2] | [3] | [4] | [5] | [10]

N#Cc1cccnc1
not listed: [6] | [7]
inactive: all other assays above

CC(C)(O)C(=O)Nc1ccc([N+](=O)[O-])c(C(F)(F)F)c1
active: [8] 27.9 µM
not listed: [6] | [10]
inactive: all other assays above

CCC[CH2][Sn]([Cl])([CH2]CCC)[CH2]CCC
active: [1] 2.17 µM and 1.22 µM | [2] 31.8 µM and 39.9 µM | [3] 546 nM and 545 nM | [4] 1.54 µM and 686 nM | [5] 244 nM and 386 nM | [7] 1.09 µM and 864 nM

O=[N+]([O-])c1ccc(Cl)c([N+](=O)[O-])c1
inactive: [2] | [6] | [9]
active: [1] 24.7 µM and 38.6 µM | [3] 19.6 µM and 24.3 µM | [4] 22 µM and 17.2 µM | [5] 19.6 µM and 15.4 µM

CCCCOCC1CO1 (stereo not given)
not listed: [6] | [7]
inactive: all other assays above

O=C1Nc2ccc(Cl)cc2C(c2ccccc2)=NC1O (stereo not given)
not listed: [6] | [7]
inactive: all other assays above

[CH3][Sn]([Cl])([Cl])[Cl]
inactive: [1] | [2] | [3] | [4] | [5] | [10]

CN(C)c1nc(=O)n(C2CCCCC2)c(=O)n1C
inactive: [1] | [2] | [3] | [4] | [5] | [7]

Nc1ccc2ccccc2c1
not listed: [6] | [10]
inactive: all other assays above

Nc1ncn[nH]1
inactive: [1] | [2] | [3] | [4] | [5] | [7]

CCCCOCCOC(C)=O
not listed: [6] | [10]
inactive: all other assays above
